PKA-R1A act: activates the PKA-R1A holoenzyme complex; P00514+P68181; PKA-R1A dissociation, Cy5-IP20 fluorescence polarization; scaled: DMSO 0%, 113 µM cGMP 100%; activation, % at 11.4 µM; 0.083% of 340,000 active;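 active means percent activation above the mean of all tested compounds plus 3 SD, cut at about 19% in these data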;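 further: higher means more PKAc released from R1A so a rise in polarization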
Rpn11 inh: inhibitors of human proteasome Rpn11 | O00487 | human 26S proteasome, Ub4-pepOG fluorescence polarization; 20S core pre-blocked with epoxomicin | calls only at 20 µM | 0.59% of 360,000 active;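 active means inhibition at 20 µM, scaled to each plate's controls, above about 33%, limit read from the data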
Neddylation inh: blocks human cullin neddylation. TR-FRET cullin neddylation, biochemical. AID 651699. P61081+Q13564. 0.58% of 360,000 active. inhibition, % at 25 µM; in the data active means inhibition above about 36%
PKA-R2B act: activators of human PKA-R2B complex; P22694+P31323; PKA-R2B holoenzyme dissociation, Cy5-IP20 fluorescence polarization; R2B truncated from residue 108, S112A mutant; 0% DMSO only, 100% 113 µM cGMP; activation, % at 11.4 µM; 0.079% of 340,000 active; AID 504700;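 active means activation above a cutoff set at the mean over all compounds plus 3 SD, cut at about 18% in these data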;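 further: higher means more holoenzyme dissociation and a rise in polarization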
Target sequence (P31323 whole entry, looked up, other chains not shown, the tested form may be a part): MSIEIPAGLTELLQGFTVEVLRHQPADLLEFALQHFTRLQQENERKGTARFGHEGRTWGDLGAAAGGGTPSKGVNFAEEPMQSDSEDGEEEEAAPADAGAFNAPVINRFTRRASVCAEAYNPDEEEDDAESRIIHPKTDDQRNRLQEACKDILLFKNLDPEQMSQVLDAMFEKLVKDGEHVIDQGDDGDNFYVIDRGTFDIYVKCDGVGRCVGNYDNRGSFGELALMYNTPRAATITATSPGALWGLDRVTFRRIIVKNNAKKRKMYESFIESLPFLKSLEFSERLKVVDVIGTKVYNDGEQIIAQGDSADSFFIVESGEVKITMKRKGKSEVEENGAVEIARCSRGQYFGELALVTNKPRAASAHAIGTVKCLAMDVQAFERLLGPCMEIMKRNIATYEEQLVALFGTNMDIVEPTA
Neddyl conf: confirmation of human cullin neddylation inhibitors; shares compounds with Neddylation inh; TR-FRET cullin neddylation biochemical assay; calls only at 25 µM; 13% of 1,800 active; AID 652217; in the data active means inhibition above about 40%;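 further: neddylation substrate is the cullin 1 ring ligase complex with SKP2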
* marks the source's active call; other numbers are inactive results; i = inactive; . = no result given; + = active, no number. This is a sample that favours compounds with a hit; in the whole collection about 1.3% have one here.

SMILES	PKA-R1A act	Rpn11 inh	Neddylation inh	PKA-R2B act	Neddyl conf
Cc1ccc(CC(=O)NNC(=O)c2cccs2)cc1C	8	i	6	-4	.
Cc1cc(=O)oc2cc(NC(=S)NNC(=O)c3c(Cl)cnn3C)ccc12	-5	i	52*	5	i
COc1ccc(Br)cc1S(=O)(=O)NCCc1cccs1	3	i	0	-10	.
CCOc1ccc(/C=N/NC(=O)c2cc3c(OC)cccc3[nH]2)cc1	-2	i	43*	-5	i
CCN(CC)c1ccc(/C=N/NC(=O)OC(C)(C)C)cc1	-7	i	29	12	.
COc1cc(CNc2ccc(N3CCOCC3)c(C(=O)O)c2)ccc1OCC(N)=O	0	i	42*	-12	i
Cc1cc(C)n(CC(O)Cn2c(C)c(C)c3ccccc32)n1 (stereo not drawn)	-5	+	12	-7	.
CCOc1ccc(N=Cc2c(O)c3ccccc3oc2=O)cc1	-14	i	0	-4	.
Cc1nc(N2CCN(C(=O)c3ccc(Cl)cc3)CC2)c(C#N)c2c1COC(C)(C)C2	-2	i	41*	-12	.
COc1ccc(-n2nc3c(N4CCC(C(=O)NCCc5ccccc5C)CC4)nnc(C)c3c2C)cc1	1	i	-13	0	.
O=C1OC(c2ccccc2)=N/C1=C\C=C\c1ccco1	4	i	45*	-3	i
COc1ccc2oc(C(=O)OCC(=O)N(C)c3ccccc3)c(C)c2c1	-15	i	55*	-13	.
COC(=O)C1=CN(c2cccc(OCc3ccccc3)c2)C(N)=C(C#N)C1c1cccc(F)c1 (stereo not drawn)	.	.	13	.	.
CN(C)c1nc(NCc2ccccc2)nc(Oc2ccc(=O)[nH]n2)n1	3	i	-6	-1	.
CCN(CC)c1ccc(/C=N/n2nnnc2N)c(O)c1	-7	i	41*	5	+
Cc1cc(=O)oc2cc(NC(=S)NCc3ccccn3)ccc12	0	i	-57	5	.
COc1cccc(-n2c(N)c(C(=O)Nc3c(C)n(C)n(-c4ccccc4)c3=O)c3nc4ccccc4nc32)c1	-12	i	51*	6	i
Cc1onc(-c2c(Cl)cccc2Cl)c1C(=O)N=C(N)N1CC(C)OC(C)C1 (stereo not drawn)	-1	i	4	-5	.
O=C(NCCCC1CCCC1)C1CCC(=O)N(Cc2ccc(Cl)cc2)C1 (stereo not drawn)	3	i	-4	-8	.
C#CCn1c2ccccc2c2nc3ccccc3nc21	-3	i	21	-6	.
CC1(C)CC(=O)C2=C(C1)c1c(ccc3ccccc13)NC2c1ccc(Br)o1 (stereo not drawn)	0	i	43*	-6	i
Cc1cc(C(=O)N/N=C/c2sc(N3CCOCC3)nc2-c2ccccc2)c(C)o1	2	i	35	-4	.
CNC(=O)c1c(NC(=O)c2cccc(C)c2)sc2c1CCC2	-11	i	49*	-4	.
O=c1[nH]c(/C(Cl)=C/c2cccc(F)c2)nc2cc(C(F)(F)F)ccc12	-8	i	41*	-3	i
CCn1cc(C(=O)N[C@@H](CC(C)C)C(=O)NCCCn2ccnc2)c(=O)c2cc3c(cc21)OCO3	10	i	14	0	.
SMILES	PKA-R1A act	Rpn11 inh	Neddylation inh	PKA-R2B act	Neddyl conf
O=c1oc2ccccc2cc1-c1cn2ccccc2n1	-10	i	32	-8	.
Cc1nc(SCc2nc3ccc(C(=O)c4ccccc4)cc3[nH]2)c2oc3ccccc3c2n1	-5	.	i	-1	.
COc1ccccc1NS(=O)(=O)c1cccc(C(=O)N/N=C/c2c(CO)cnc(C)c2O)c1	-3	i	41*	-13	.
O=C(Nc1ccccc1F)C(=Cc1sc(N2CCOCC2)nc1-c1ccccc1)C(=O)Nc1ccccc1F	-1	i	7	15	.
COc1ccc2cc3cc(C(=O)NCCN4CCc5ccccc5C4)sc3nc2c1	-3	i	50*	1	i
O=C(O)c1cc(NCc2ccc3c(c2)OCO3)ccc1N1CCOCC1	-4	i	43*	3	i
O=C(Nc1cc(Cl)cc(Cl)c1)c1coc(=O)c(Br)c1	-8	i	40*	-1	i
COc1ccc(CCC2(C)NC(=O)N(C(C)C(=O)N3c4ccccc4CC3C)C2=O)cc1 (stereo not drawn)	-6	i	-18	3	.
O=C1CCCc2oc3c(c21)CCCC3	4	i	9	14	.
Cc1cc(/C=c2\sc3nc4ccccc4n3c2=O)c(C)n1-c1ccc(C(=O)O)cc1	-2	i	40*	2	.
O=C(COC(=O)/C=C/c1ccc([N+](=O)[O-])cc1)NCC1CCCCC1	3	i	-31	1	.
O=C1OC(c2ccc(F)cc2)CC1CN1CCOCC1 (stereo not drawn)	.	i	3	.	.
COC(=O)c1ccc(CN(c2ccccn2)S(=O)(=O)c2ccccc2)cc1	6	i	41*	-12	i
NC(=O)c1nsc(C(=O)N(c2ccccc2)C(C(=O)NCC2CCCO2)c2cccs2)c1N (stereo not drawn)	0	i	44*	7	i
Cc1ccc(S(=O)(=O)Nc2nc3ccccc3nc2NCC2CCCO2)cc1C (stereo not drawn)	-12	i	39*	-5	i
COc1cc(C(=O)NNC(=S)NCc2ccco2)cc(OC)c1OC	0	i	8	-5	.
COc1ccc(S(=O)(=O)N(CC(=O)O)c2ccccn2)cc1	-2	i	40*	8	i
CN(C(=O)c1ccc(Br)o1)C1CCCCC1	3	i	8	-4	.
CCN(CC)C1=C(Cl)C(=O)C(Cl)C12OCCO2 (stereo not drawn)	.	i	4	.	.
O=S(=O)(Nc1ccccc1)C1CCCCC1	1	i	-2	8	.
O=C(CCNC(=O)c1ccccc1)N/N=C/c1ccc([N+](=O)[O-])cc1	-4	i	-37	6	.
N=c1c(S(=O)(=O)c2ccc(Br)cc2)cc2c(=O)n3ccccc3nc2n1Cc1ccccc1	11	i	34	4	.
COc1ccc(S(=O)(=O)Nc2ccc3c(c2)OCCO3)cc1OC	-11	i	-5	-5	.
O=c1oc(-c2ccccc2)cc2ccccc12	.	i	36	.	.
CN1CCN(C(=O)c2ccc3nc(-c4ccccc4)c(-c4ccccc4)nc3c2)CC1	2	i	55*	-5	.
COCCc1nc2ccc(C(=O)N(C)Cc3cccc(-n4nc(C)cc4C)c3)cc2o1	-2	i	1	-4	.
COc1ccc(C(=O)Nc2nc(-c3ccc([N+](=O)[O-])cc3)c(-c3ccc(OC)cc3)s2)cc1	4	+	4	-10	.
CC(=O)c1cccc(NC(=O)COC(=O)CCC(=O)c2cccs2)c1	1	i	16	-11	.
